Laboratory results from PubChem BioAssay.
Calls of active or inactive are those of the source.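 Rule for the calls: active = normalized viability below 100% at a tested concentration; inactive = the rest.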

Assay: ovarian cancer cell viability with rucaparib, profiling panel, oncology-focused library, rucaparib conditional (AID 1508598)
Conditions: patient-derived ovarian cancer cells, CellTiter-Glo viability, 144 h; at 0.0195 µM; OCI-P5x cells; with rucaparib 20 µM; hits give low values; 100% = cells with rucaparib alone

Compound | viability
CNC(=O)c1cc(COc2nnc(Nc3ccc(Cl)cc3)c3ccoc23)ccn1 | 104% (inactive)
Nc1ccn([C@@H]2O[C@H](CO)[C@@H](O)C2(F)F)c(=O)n1 | 47.3% (active)
O=C(CCCCCCC(=O)Nc1ccc([C@H]2O[C@@H](CSc3nc(-c4ccccc4)c(-c4ccccc4)o3)C[C@@H](c3ccc(CO)cc3)O2)cc1)NO | 72% (active)
CNC(=O)c1cc(Oc2ccc(NC(=O)Nc3ccc(Cl)c(C(F)(F)F)c3)c(F)c2)ccn1 | 115% (inactive)
CS(=O)(=O)N1CCc2c(-c3cnc(N)nc3)nc(N3CCOCC3)nc21 | 115% (inactive)

Same assay, conditions: patient-derived ovarian cancer cells, CellTiter-Glo viability, 144 h; at 0.0195 µM; OCI-P5x cells; without rucaparib; hits give low values

Compound | viability
CNC(=O)c1cc(COc2nnc(Nc3ccc(Cl)cc3)c3ccoc23)ccn1 | 109% (inactive)
Nc1ccn([C@@H]2O[C@H](CO)[C@@H](O)C2(F)F)c(=O)n1 | 22% (active)
O=C(CCCCCCC(=O)Nc1ccc([C@H]2O[C@@H](CSc3nc(-c4ccccc4)c(-c4ccccc4)o3)C[C@@H](c3ccc(CO)cc3)O2)cc1)NO | 79.1% (active)
CNC(=O)c1cc(Oc2ccc(NC(=O)Nc3ccc(Cl)c(C(F)(F)F)c3)c(F)c2)ccn1 | 116% (inactive)
CS(=O)(=O)N1CCc2c(-c3cnc(N)nc3)nc(N3CCOCC3)nc21 | 111% (inactive)

Same assay, conditions: patient-derived ovarian cancer cells, CellTiter-Glo viability, 144 h; at 0.0781 µM; OCI-C5x cells; with rucaparib 10 µM; hits give low values; 100% = cells with rucaparib alone

Compound | viability
CNC(=O)c1cc(COc2nnc(Nc3ccc(Cl)cc3)c3ccoc23)ccn1 | 109% (inactive)
Nc1ccn([C@@H]2O[C@H](CO)[C@@H](O)C2(F)F)c(=O)n1 | 56.5% (active)
O=C(CCCCCCC(=O)Nc1ccc([C@H]2O[C@@H](CSc3nc(-c4ccccc4)c(-c4ccccc4)o3)C[C@@H](c3ccc(CO)cc3)O2)cc1)NO | 112% (inactive)
CNC(=O)c1cc(Oc2ccc(NC(=O)Nc3ccc(Cl)c(C(F)(F)F)c3)c(F)c2)ccn1 | 106% (inactive)
CS(=O)(=O)N1CCc2c(-c3cnc(N)nc3)nc(N3CCOCC3)nc21 | 87.7% (active)

Same assay, conditions: patient-derived ovarian cancer cells, CellTiter-Glo viability, 144 h; at 0.0781 µM; OCI-C5x cells; without rucaparib; hits give low values

Compound | viability
CNC(=O)c1cc(COc2nnc(Nc3ccc(Cl)cc3)c3ccoc23)ccn1 | 110% (inactive)
Nc1ccn([C@@H]2O[C@H](CO)[C@@H](O)C2(F)F)c(=O)n1 | 47.8% (active)
O=C(CCCCCCC(=O)Nc1ccc([C@H]2O[C@@H](CSc3nc(-c4ccccc4)c(-c4ccccc4)o3)C[C@@H](c3ccc(CO)cc3)O2)cc1)NO | 139% (inactive)
CNC(=O)c1cc(Oc2ccc(NC(=O)Nc3ccc(Cl)c(C(F)(F)F)c3)c(F)c2)ccn1 | 88.4% (active)
CS(=O)(=O)N1CCc2c(-c3cnc(N)nc3)nc(N3CCOCC3)nc21 | 115% (inactive)

Same assay, conditions: patient-derived ovarian cancer cells, CellTiter-Glo viability, 144 h; at 0.0781 µM; OCI-P5x cells; with rucaparib 20 µM; hits give low values; 100% = cells with rucaparib alone

Compound | viability
CNC(=O)c1cc(COc2nnc(Nc3ccc(Cl)cc3)c3ccoc23)ccn1 | 101% (inactive)
Nc1ccn([C@@H]2O[C@H](CO)[C@@H](O)C2(F)F)c(=O)n1 | 50.9% (active)
O=C(CCCCCCC(=O)Nc1ccc([C@H]2O[C@@H](CSc3nc(-c4ccccc4)c(-c4ccccc4)o3)C[C@@H](c3ccc(CO)cc3)O2)cc1)NO | 102% (inactive)
CNC(=O)c1cc(Oc2ccc(NC(=O)Nc3ccc(Cl)c(C(F)(F)F)c3)c(F)c2)ccn1 | 115% (inactive)
CS(=O)(=O)N1CCc2c(-c3cnc(N)nc3)nc(N3CCOCC3)nc21 | 112% (inactive)

Same assay, conditions: patient-derived ovarian cancer cells, CellTiter-Glo viability, 144 h; at 0.0781 µM; OCI-P5x cells; without rucaparib; hits give low values

Compound | viability
CNC(=O)c1cc(COc2nnc(Nc3ccc(Cl)cc3)c3ccoc23)ccn1 | 109% (inactive)
Nc1ccn([C@@H]2O[C@H](CO)[C@@H](O)C2(F)F)c(=O)n1 | 25.3% (active)
O=C(CCCCCCC(=O)Nc1ccc([C@H]2O[C@@H](CSc3nc(-c4ccccc4)c(-c4ccccc4)o3)C[C@@H](c3ccc(CO)cc3)O2)cc1)NO | 106% (inactive)
CNC(=O)c1cc(Oc2ccc(NC(=O)Nc3ccc(Cl)c(C(F)(F)F)c3)c(F)c2)ccn1 | 110% (inactive)
CS(=O)(=O)N1CCc2c(-c3cnc(N)nc3)nc(N3CCOCC3)nc21 | 110% (inactive)

Same assay, conditions: patient-derived ovarian cancer cells, CellTiter-Glo viability, 144 h; at 0.313 µM; OCI-C5x cells; with rucaparib 10 µM; hits give low values; 100% = cells with rucaparib alone

Compound | viability
CNC(=O)c1cc(COc2nnc(Nc3ccc(Cl)cc3)c3ccoc23)ccn1 | 108% (inactive)
Nc1ccn([C@@H]2O[C@H](CO)[C@@H](O)C2(F)F)c(=O)n1 | 36.8% (active)
O=C(CCCCCCC(=O)Nc1ccc([C@H]2O[C@@H](CSc3nc(-c4ccccc4)c(-c4ccccc4)o3)C[C@@H](c3ccc(CO)cc3)O2)cc1)NO | 116% (inactive)
CNC(=O)c1cc(Oc2ccc(NC(=O)Nc3ccc(Cl)c(C(F)(F)F)c3)c(F)c2)ccn1 | 104% (inactive)
CS(=O)(=O)N1CCc2c(-c3cnc(N)nc3)nc(N3CCOCC3)nc21 | 91.8% (active)

Same assay, conditions: patient-derived ovarian cancer cells, CellTiter-Glo viability, 144 h; at 0.313 µM; OCI-C5x cells; without rucaparib; hits give low values

Compound | viability
CNC(=O)c1cc(COc2nnc(Nc3ccc(Cl)cc3)c3ccoc23)ccn1 | 113% (inactive)
Nc1ccn([C@@H]2O[C@H](CO)[C@@H](O)C2(F)F)c(=O)n1 | 35.1% (active)
O=C(CCCCCCC(=O)Nc1ccc([C@H]2O[C@@H](CSc3nc(-c4ccccc4)c(-c4ccccc4)o3)C[C@@H](c3ccc(CO)cc3)O2)cc1)NO | 137% (inactive)
CNC(=O)c1cc(Oc2ccc(NC(=O)Nc3ccc(Cl)c(C(F)(F)F)c3)c(F)c2)ccn1 | 102% (inactive)
CS(=O)(=O)N1CCc2c(-c3cnc(N)nc3)nc(N3CCOCC3)nc21 | 105% (inactive)
